TRPML1 inh: inhibitors of human TRPML1 channel | Q9GZU1 | TRPML1-inducible cells, Ca2+ dye fluorescence, FDSS; active compounds read low; inhibition of EC80 agonist-evoked calcium signal | activity change, negative = inhibition, % (no concentration beside the values) | 0.02% of 390,000 active | AID 624415; in the data active = activity change below about -50%; inconclusive = between about -30% and that limit;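 note: stimulus is agonist 54-4 at its EC80 concentration; % is set by controls: 0 for no effect and ±100 for the full control effect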
Target sequence (Q9GZU1 whole entry, looked up): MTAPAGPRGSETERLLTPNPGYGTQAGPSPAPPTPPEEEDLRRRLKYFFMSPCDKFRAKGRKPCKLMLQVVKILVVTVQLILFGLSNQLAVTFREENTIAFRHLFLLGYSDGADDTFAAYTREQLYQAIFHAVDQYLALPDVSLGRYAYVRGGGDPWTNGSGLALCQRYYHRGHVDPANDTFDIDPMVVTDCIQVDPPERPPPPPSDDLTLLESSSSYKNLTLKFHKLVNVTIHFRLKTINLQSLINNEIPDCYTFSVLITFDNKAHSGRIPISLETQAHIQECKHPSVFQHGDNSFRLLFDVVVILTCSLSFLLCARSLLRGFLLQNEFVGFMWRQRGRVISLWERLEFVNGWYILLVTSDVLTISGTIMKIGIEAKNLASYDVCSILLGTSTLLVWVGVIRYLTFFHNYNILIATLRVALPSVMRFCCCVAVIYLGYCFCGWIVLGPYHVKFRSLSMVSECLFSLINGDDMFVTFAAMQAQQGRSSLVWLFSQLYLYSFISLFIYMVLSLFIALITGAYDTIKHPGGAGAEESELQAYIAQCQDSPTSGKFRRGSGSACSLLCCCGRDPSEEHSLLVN
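Calcium fluorescence in TRPML1-DL cells induced overnight with Tet: a 110 s read after compound pin addition, then a 110 s antagonist read after challenge with 54-4 at 4 uM final (EC80).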
DRD3 agonist: agonists of human D3 dopamine receptor; 0.58% of 410,000 active; D3R DiscoveRx beta-arrestin cells, luminescence, 90 min; AID 652048; P35462; max activation, %; in the data active = max activation above about 30%; note: 0% is about no effect
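Agonist mode: compounds and dopamine controls were applied to plated cells for 90 min at 37 degrees C after an overnight attachment at 1500 cells/well. Luminescent read-out followed 30 - 60 minutes at room temperature with DiscoveRx detection reagent.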
D3 antag: D3 dopamine receptor (human) antagonism; P35462; D3R cells, DiscoveRx beta-arrestin luminescence, antagonist mode; active compounds read low; max response, negative = inhibition, %; 2.5% of 360,000 active; in the data active = max response below about -50%; inconclusive = no clear call, values can overlap the other calls; note: % is set by controls: 0 for no effect and ±100 for the full control effect
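Cells expressing the human receptor were seeded at 1500 cells/well, incubated overnight at 37 degrees C in 5% CO2, then exposed to library compounds with dopamine controls for 90 minutes at 37 degrees C before luminescent detection.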
TRPML1 ag: agonists of human TRPML1 channel; Q9GZU1; TRPML1-expressing cells, Ca2+ dye fluorescence, FDSS; activation, % (concentration not given with the values); 0.12% of 410,000 active; AID 624414; in the data active = activation above about 50%; inconclusive = mostly about 30% to 49%; note: 0% is about no effect
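In this qHTS format, compounds were pin-transferred onto Ca8-dye-loaded TRPML1-DL cells induced with Tet overnight, and intracellular Ca2+ fluorescence was recorded kinetically for 110 s after a 10 s baseline. A subsequent 4uM final 54-4 (EC80) addition followed by a second 110 s read served as the antagonist phase.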
* hit, by the source's call; ? = inconclusive; · = no result given. An excerpt weighted towards active compounds, which were near 2.9% of everything screened.

SMILES | TRPML1 inh | DRD3 agonist | D3 antag | TRPML1 ag
CCOC(=O)C1(c2ccccc2)CCN(CC(=O)Nc2ccc(C)cc2)CC1 | 18.3 | -6.2 | -55.7* | 1.7
C[N+]1([O-])[C@@H]2CC[C@H]1CC(OC(=O)C(CO)c1ccccc1)C2 (stereo not given in full) | · | -5.0 | · | ·
CCOC(C(=O)OCC(O)CN(CC)CC)(c1ccccc1)c1ccccc1 (stereo not given) | -2.5 | -4.7 | -59.7* | -1.1
COC(=O)C1=C(c2cccc(OCc3ccccc3)c2)C[C@@H]2CC[C@H]1N2C(=O)NCc1ccc(OC)c(OC)c1 | 20.3 | 0.0 | 20.2 | 1.1
C=C1C(C)C2C(Cc3ccccc3)NC(=O)C23C(OC(C)=O)C=CC(C)(O)CC(C)CC=CC3C1O (stereo not given) | -21.6 | 16.8 | 45.4 | 0.1
CC[C@]1(O)CC[C@H]2[C@@H]3CCC4=CCCC[C@@H]4[C@H]3CC[C@@]21C | · | 5.9 | · | ·
N#CC1c2ccccc2C=CN1C(=O)c1ccc(N(CCCl)CCCl)cc1 (stereo not given) | 7.3 | -7.0 | -81.3* | 0.5
O=C(NCCN1CCC2(CC1)C(=O)NCN2c1cccc(F)c1)c1ccc2ccccc2c1 | · | -10.9 | -89.5* | 14.4
O=[N+]([O-])c1c(Cl)c(Cl)cc(Cl)c1Cl | · | -12.3 | · | ·
CN(C)c1cccc(CN2CCN(c3ccccc3)CC2)c1 | 5.5 | -12.1 | -85.2* | 0.4
O=C(NCCN1CCC(n2c(=O)[nH]c3ccccc32)CC1)c1ccc2ccccc2c1 | · | -10.1 | -54.5* | -0.9
CCCCCCCCc1ccc(O)cc1 | -8.9 | · | · | -0.1
COc1cccc(OC)c1CN1CCCC(C(=O)c2cccc(Cl)c2)C1 (stereo not given) | 20.2 | -26.8 | -78.1* | 0.9
Oc1ccc2[nH]cc(CCCCN3CC=C(c4ccccc4)CC3)c2c1 | · | 54.9* | · | ·
CC1(C)C(C(=O)N2CCN(c3ccc(Cl)cc3)CC2)C1(C)C | · | -3.3 | -3.7 | ·
Cc1ccc(CN2CCCN(Cc3ccc(Cl)cc3)S2(=O)=O)cc1 | 74.1 | 77.1* | -18.2 | 3.6
CN1c2ccc([N+](=O)[O-])cc2CC2(C(=O)NC(=O)N(c3ccc(Br)cc3)C2=O)C1c1ccccc1 (stereo not given) | 3.0 | -5.9 | -50.6* | 0.6
NCC[C@H](O)C(=O)N[C@@H]1C[C@H](N)[C@@H](O[C@H]2O[C@H](CN)[C@@H](O)[C@H](O)[C@H]2N)[C@H](O[C@@H]2O[C@H](CO)[C@@H](O)[C@H]2O)[C@H]1O | · | 6.3 | · | ·
COc1cc2[nH]c(C(=O)N3CCC4(CC3)OCCO4)cc2c(OC)c1OC | 20.5 | -7.2 | -83.8* | 0.4
O=C(Cc1ccccc1)N1CCN(CC2CC=CCC2)CC1 (stereo not given) | -5.8 | -16.4 | -53.5* | 0.1
COC(=O)C1=C(c2cccc(OCc3ccccc3)c2)C[C@@H]2CC[C@H]1N2C(=O)NCc1ccccc1 | 11.7 | -4.0 | -26.7 | 1.7
CCCN(CCC)C(=O)Cc1c(-c2ccc(Cl)cc2)nc2ccc(Cl)cn12 | · | 6.9 | · | ·
Cc1cc(C)cc(C(=O)OC2C[C@H]3CC[C@@H](C2)N3C)c1 (stereo not given in full) | · | -5.8 | · | ·
C[N+]1(C)[C@@H]2CC[C@H]1CC(OC(=O)[C@@H](CO)c1ccccc1)C2 (stereo not given in full) | -2.1 | -3.1 | -28.1 | -0.4
CC(C)Oc1cccc(NC(=O)c2ccccc2C(F)(F)F)c1 | · | -24.9 | · | ·
SMILES | TRPML1 inh | DRD3 agonist | D3 antag | TRPML1 ag
CN1C(=O)/C(=C/c2ccc(N3CCCCCC3)o2)C(=O)NC1=S | 15.9 | 2.3 | -55.9* | 14.2
COc1ccccc1CN1CCCC(C(=O)c2ccccc2OC)C1 (stereo not given) | -7.0 | -23.9 | -59.4* | -0.8
CC[C@@H](CO)NC(=O)[C@@H]1C=C2c3cccc4[nH]cc(c34)C[C@H]2N(C)C1 | 9.2 | 33.0* | -17.3 | 1.5
COC(=O)C1CN(C#N)N(c2ccc(Cl)cc2)C12c1ccccc1-c1ccccc12 (stereo not given) | 7.3 | -3.9 | -76.3* | -0.7
CC(=O)N1CCC(N2CCCC(C(=O)c3cccc(Cl)c3)C2)CC1 (stereo not given) | 31.5 | 128.8* | -11.9 | 0.2
CCCN(CCC)C1Cc2cc(OC)c(OC)cc2C1 | -9.1 | -89.7 | -103.5* | 0.9
O=C(CCCc1ccc(N(CCCl)CCCl)cc1)NCc1ccccc1 | 3.3 | -8.4 | -16.9 | 0.0
CCc1nc(N2CCNCC2)c(C#N)c2c1CSC(C)(C)C2 | -12.6 | -3.1 | -74.0* | 1.2
